This passage reports Potency results from PubChem BioAssay (Tox21).

A number with no mark means an inactive call. Inconclusive results are not listed. The source made the active and inactive calls. Unless noted, calls follow the shape of the dose curve; as a rule, active = well fitted curve in the direction sought with a large enough effect in the repeat runs; inconclusive = weak or mixed curves; inactive = no such curve, though single readings can be large; an effect the other way counts as inactive or inconclusive.

Assay [1] is described as follows: Caspase-3/7 induction in HepG2 cells by small molecules, qHTS assay (AID 1346978). Also: nearly all actives have a fitted effect of over 15% in size. In outline: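 Wild-type HepG2 cells (2,000/well) were settled 5 h at 37 C, 5% CO2, then exposed to compounds in DMSO for 17 h. Caspase-3/7 activity was read by luminescence 30 min after adding Caspase-Glo 3/7 reagent at room temperature.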
Assay [2] in a line: Caspase-3/7 induction in CHO-K1 cells by small molecules, qHTS cell viability counter screen (AID 1346979). Also: nearly all actives have a fitted effect of over 35% in size. In outline:
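CellTiter-Fluor viability check, qHTS format: wild-type CHO-K1, 16hr compound treatment, 1hr reagent incubation, fluorescence read.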
Background: qHTS replaces the single test concentration by a dilution series.

Assay [3] in a line: Caspase-3/7 induction in CHO-K1 cells by small molecules, qHTS assay (AID 1346980). Also: nearly all actives have a fitted effect of over 15% in size. In outline: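 Wild-type cells were seeded at 1,500 per well and settled 5 hr at 37 C, 5% CO2, then exposed to DMSO-dissolved compounds for 17 hr. Caspase-Glo 3/7 reagent was added, and luminescence was read after 30min at room temperature.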
The nature of assay [4]: Caspase-3/7 induction in HepG2 cells by small molecules, qHTS cell viability counter screen (AID 1346981). Also: series mostly up to about 92 µM; nearly all actives have a fitted effect of over 30% in size. Put shortly:
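In this quantitative HTS counter screen, compounds delivered in DMSO were left on unmodified HepG2 cells for 16 hr at 37 C. Viability was then determined fluorometrically with CellTiter-Fluor, in parallel with caspase-3/7 induction in the same wells.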

Assay [5] concerns the target Nuclear receptor subfamily 1 group I member 2 (Homo sapiens) (UniProt O75469). Put plainly: Human pregnane X receptor (PXR) small molecule agonists, qHTS assay (AID 1346982). Also: nearly all actives have a fitted effect of over 35% in size. Also: potency is read from the fitted curve at half-maximal effect. In outline:
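Reporter HepG2 cells expressing PXR-Luc are cultured in charcoal-stripped FBS (5%), treated with compounds for 24 hr at 37 C, and assayed by ONE-Glo luminescence after 30 min at room temperature.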

Assay [6] addresses Acetylcholinesterase (Homo sapiens) (UniProt P22303). In words: Acetylcholinesterase (AChE) small molecule antagonists: colormetric cell-based qHTS assay (AID 1347395; calls by dose curve; also: nearly all actives have a fitted effect of over 30% in size). In outline:
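AChE inhibition read colorimetrically via DTNB–thiocholine in SH-SY5Y cells. Compound 30 min, substrate 90 min, both 37 C.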

Assay [7] has the same target. Put plainly: Acetylcholinesterase (AChE) small molecule antagonists: enzyme-based qHTS assay (AID 1347397; calls by dose curve; also: nearly all actives have a fitted effect of over 55% in size). The note with it: Potency: AChE enzyme activity inhibition. Put shortly: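 Tox21 library chemicals are tested in qHTS format against recombinant human AChE. The enzyme, dispensed at 50 mU/mL, sits with compound for 30 min at room temperature. A DTNB–acetylthiocholine cocktail follows, and colour is read after 10 min.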

Chain of Acetylcholinesterase (Homo sapiens) (P22303 whole entry, looked up): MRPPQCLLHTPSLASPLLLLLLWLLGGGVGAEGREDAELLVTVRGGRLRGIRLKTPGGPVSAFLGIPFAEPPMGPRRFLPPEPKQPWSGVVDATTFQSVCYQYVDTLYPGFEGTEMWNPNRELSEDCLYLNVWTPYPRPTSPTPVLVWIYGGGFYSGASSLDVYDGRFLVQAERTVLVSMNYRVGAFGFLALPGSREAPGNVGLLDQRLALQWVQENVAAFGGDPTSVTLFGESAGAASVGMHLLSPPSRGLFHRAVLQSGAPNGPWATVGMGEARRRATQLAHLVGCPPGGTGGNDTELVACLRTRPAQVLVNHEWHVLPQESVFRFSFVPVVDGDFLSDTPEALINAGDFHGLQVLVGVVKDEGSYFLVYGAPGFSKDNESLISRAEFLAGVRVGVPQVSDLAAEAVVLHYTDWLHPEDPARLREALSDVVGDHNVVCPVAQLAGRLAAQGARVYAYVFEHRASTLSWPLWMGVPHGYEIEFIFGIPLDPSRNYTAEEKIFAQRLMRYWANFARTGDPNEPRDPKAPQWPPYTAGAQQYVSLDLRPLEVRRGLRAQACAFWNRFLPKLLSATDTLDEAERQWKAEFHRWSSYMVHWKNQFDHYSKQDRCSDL
Chain of Nuclear receptor subfamily 1 group I member 2 (Homo sapiens) (O75469 whole entry, looked up): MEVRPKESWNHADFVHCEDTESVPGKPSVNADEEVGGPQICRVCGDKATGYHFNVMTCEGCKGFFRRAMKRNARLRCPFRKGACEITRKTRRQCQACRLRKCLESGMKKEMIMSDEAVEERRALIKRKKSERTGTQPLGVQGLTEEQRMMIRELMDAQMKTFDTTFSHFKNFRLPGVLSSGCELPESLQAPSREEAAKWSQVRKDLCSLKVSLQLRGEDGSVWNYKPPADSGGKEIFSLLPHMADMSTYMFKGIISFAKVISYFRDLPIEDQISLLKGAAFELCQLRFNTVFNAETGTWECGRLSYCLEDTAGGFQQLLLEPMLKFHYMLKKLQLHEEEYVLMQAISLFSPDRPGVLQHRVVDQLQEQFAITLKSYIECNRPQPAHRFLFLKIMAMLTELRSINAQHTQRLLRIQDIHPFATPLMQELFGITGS

Turning to `CC(C(=O)c1ccccc1)N(C)C` (configuration not stated), the Potency entry in assay [1], in assay [2], in assay [3], in assay [4], in assay [5] and in assay [6] was “inactive” throughout. For the same compound, the Potency result in assay [7] is “inactive”.
Regarding `Cc1cc(C)c(C(=O)P(=O)(C(=O)c2c(C)cc(C)cc2C)c2ccccc2)c(C)c1`, the Potency result in assay [1], in assay [2], in assay [3], in assay [4], in assay [6] and in assay [7] was “inactive” in each case. For the same compound, the Potency in assay [5] is 24.3 µM (active).
Turning to `OC(Cn1cncn1)(c1ccc(F)cc1)c1ccccc1F` (configuration not stated), the Potency entry in assay [1], in assay [2], in assay [3], in assay [4], in assay [5] and in assay [6] was “inactive” in each case. Moreover, the Potency result in assay [7] is “inactive”.
Turning to `OC(c1ccc(F)cc1)(c1cncnc1)c1ccccc1Cl` (configuration not stated), the Potency entry in assay [1], in assay [2], in assay [3], in assay [4], in assay [6] and in assay [7] was “inactive” throughout. Further, the Potency in assay [5] is 30.6 µM (active).
Regarding `CC1CCCCC1NC(=O)Nc1ccccc1` (configuration not stated), the Potency entry in assay [1], in assay [2], in assay [3], in assay [4], in assay [6] and in assay [7] was “inactive” each time. For the same compound, the Potency in assay [5] was 24.3 µM (active).
On to `Cc1ncc(CNC(=O)N(CCCl)N=O)c(N)n1`, for which the Potency result in assay [1], in assay [2], in assay [3], in assay [4], in assay [5] and in assay [6] was “inactive” in each case. Moreover, the Potency entry in assay [7] was “inactive”.
With `N#CC(Cl)(Cl)Cl`, the Potency result in assay [1], in assay [2], in assay [3], in assay [4], in assay [5] and in assay [6] was “inactive” in each case. Also, the Potency result in assay [7] is “inactive”.
`O=CNC(N1CCN(C(NC=O)C(Cl)(Cl)Cl)CC1)C(Cl)(Cl)Cl` (configuration not stated): the Potency result in assay [1], in assay [2], in assay [3], in assay [4], in assay [6] and in assay [7] was “inactive” throughout. The Potency in assay [5] was 27.3 µM (active).
As for `O=[N+]([O-])c1cccc2c([N+](=O)[O-])cccc12`, the Potency result in assay [1], in assay [2], in assay [3], in assay [4], in assay [5] and in assay [6] was “inactive” each time. Moreover, the Potency entry in assay [7] was “inactive”.
Take `O=[N+]([O-])c1cccc2cccnc12`: the Potency entry in assay [1], in assay [2], in assay [3], in assay [4], in assay [6] and in assay [7] was “inactive” in each case. Further, the Potency in assay [5] is 35.3 µM (active).
Take `CCC1(c2ccccc2)C(=O)N=C(O)NC1=O` (configuration not stated): the Potency entry in assay [1], in assay [2], in assay [3], in assay [4], in assay [6] and in assay [7] was “inactive” each time. In addition, in assay [5], the Potency was 53 µM (active).
Consider `Cc1nc(N)nc(N)n1`, for which the Potency result in assay [1], in assay [2], in assay [3], in assay [4], in assay [5] and in assay [6] was “inactive” throughout. Besides, the Potency entry in assay [7] was “inactive”.
For the compound `CC(Oc1ccc(Oc2ncc(C(F)(F)F)cc2Cl)cc1)C(=O)O` (configuration not stated), the Potency entry in assay [1], in assay [2], in assay [3], in assay [4], in assay [5] and in assay [6] was “inactive” each time. In addition, the Potency entry in assay [7] was “inactive”.
As to `Cc1nnc2n1-c1sc(CCC(=O)N3CCOCC3)cc1C(c1ccccc1Cl)=NC2`, the Potency entry in assay [1], in assay [2], in assay [3], in assay [4], in assay [5] and in assay [6] was “inactive” in each case. In assay [7], the Potency result was “inactive”.
Regarding `CC1CN1P(=O)(N1CC1C)N1CC1C` (configuration not stated), the Potency result in assay [1], in assay [2], in assay [3], in assay [4], in assay [5] and in assay [6] was “inactive” in each case. The Potency entry in assay [7] is “inactive”.
With `COc1cc(OC)nc(NC(=O)NS(=O)(=O)c2ncccc2OCC(F)(F)F)n1`, the Potency result in assay [1], in assay [2], in assay [3], in assay [4], in assay [5] and in assay [6] was “inactive” in each case. Further, the Potency entry in assay [7] was “inactive”.
Consider `C1CCC(C2CCCCC2)CC1`, for which the Potency entry in assay [1], in assay [2], in assay [3], in assay [4], in assay [5] and in assay [6] was “inactive” throughout. Moreover, the Potency entry in assay [7] is “inactive”.
Regarding `CN(N=O)C(N)=O`, the Potency result in assay [1], in assay [2], in assay [3], in assay [4], in assay [5] and in assay [6] was “inactive” throughout. Besides, in assay [7], the Potency entry is “inactive”.
As for `O=C(Cc1ccccc1)OCc1ccccc1`, the Potency entry in assay [1], in assay [2], in assay [3], in assay [4], in assay [5] and in assay [6] was “inactive” each time. Also, the Potency entry in assay [7] is “inactive”.
Consider `CNC(=O)N(C)c1nc2ccccc2s1`, for which the Potency result in assay [1], in assay [2], in assay [3], in assay [4], in assay [6] and in assay [7] was “inactive” throughout. In addition, the Potency in assay [5] was 30.6 µM (active).
On to `CC1=NNC(=O)N(/N=C/c2cccnc2)C1`, for which the Potency entry in assay [1], in assay [2], in assay [3], in assay [4], in assay [5] and in assay [6] was “inactive” in each case. For the same compound, the Potency result in assay [7] was “inactive”.
For `Nc1cnn(-c2ccccc2)c(=O)c1Cl`, the Potency entry in assay [1], in assay [2], in assay [3], in assay [4], in assay [5] and in assay [6] was “inactive” each time. In addition, the Potency result in assay [7] is “inactive”.
As for `CC1CCC(=O)O1` (configuration not stated), the Potency entry in assay [1], in assay [2], in assay [3], in assay [4], in assay [5] and in assay [6] was “inactive” throughout. Besides, the Potency entry in assay [7] was “inactive”.
With `CC(N)=S`, the Potency entry in assay [1], in assay [2], in assay [3], in assay [4], in assay [5] and in assay [6] was “inactive” each time. Further, the Potency result in assay [7] was “inactive”.
Take `CC(=O)CC(c1ccc(Cl)cc1)c1c(O)c2ccccc2oc1=O` (configuration not stated): the Potency entry in assay [1], in assay [2], in assay [3], in assay [4], in assay [5] and in assay [6] was “inactive” each time. Moreover, in assay [7], the Potency result is “inactive”.
With `COP(=S)(OC)Oc1c(Cl)cc(C)cc1Cl`, the Potency entry in assay [1], in assay [2], in assay [3], in assay [4], in assay [6] and in assay [7] was “inactive” throughout. In addition, the Potency in assay [5] is 24.3 µM (active).
For the compound `CCCCCCI`, the Potency entry in assay [1], in assay [2], in assay [3], in assay [4], in assay [5] and in assay [6] was “inactive” in each case. The Potency result in assay [7] was “inactive”.
Consider `CC(C)(C)C(=O)C(Oc1ccc(Cl)cc1)n1cncn1` (configuration not stated), for which the Potency result in assay [1], in assay [2], in assay [3], in assay [4], in assay [6] and in assay [7] was “inactive” each time. Further, the Potency in assay [5] was 27.3 µM (active).
Consider `CCOC(=O)C1(c2ccccc2)CCN(CCc2ccc(N)cc2)CC1`, for which the Potency entry in assay [1], in assay [2], in assay [3], in assay [4], in assay [6] and in assay [7] was “inactive” in each case. In addition, the Potency in assay [5] is 3.76 µM (active).
With `CCOc1nc(C(Cl)(Cl)Cl)ns1`, the Potency result in assay [1], in assay [2], in assay [3], in assay [4], in assay [5] and in assay [6] was “inactive” in each case. For the same compound, the Potency entry in assay [7] was “inactive”.
In the case of `CC(=O)CCc1ccc2c(c1)OCO2`, the Potency result in assay [1], in assay [2], in assay [3], in assay [4], in assay [5] and in assay [6] was “inactive” throughout. The Potency result in assay [7] was “inactive”.
